# Results filed as inconclusive are left out. Calls of active or inactive are those of the source. Unless noted, the call rests on the fitted dose curve; in most records, active means well fitted curve in the direction sought with a large enough effect; inconclusive means small, poorly fitted or top-dose-only effect, or another doubt; inactive means no such curve, though single readings can be large; an effect the other way counts as inactive or inconclusive.
# How the values were obtained:
# [1] = target: Cytochrome P450 3A4 (Homo sapiens) (UniProt P08684); assay: qHTS Assay for Inhibitors and Substrates of Cytochrome P450 3A4 (AID 884); further: nearly all actives have a fitted effect of over 50% in size; further: potency means the concentration at half of the fitted maximal effect; on activity change, negative = inhibition: on the % scale 0 is the no-effect control and ±100 the full control effect
# Chain of Cytochrome P450 3A4 (Homo sapiens) (P08684 whole entry, looked up): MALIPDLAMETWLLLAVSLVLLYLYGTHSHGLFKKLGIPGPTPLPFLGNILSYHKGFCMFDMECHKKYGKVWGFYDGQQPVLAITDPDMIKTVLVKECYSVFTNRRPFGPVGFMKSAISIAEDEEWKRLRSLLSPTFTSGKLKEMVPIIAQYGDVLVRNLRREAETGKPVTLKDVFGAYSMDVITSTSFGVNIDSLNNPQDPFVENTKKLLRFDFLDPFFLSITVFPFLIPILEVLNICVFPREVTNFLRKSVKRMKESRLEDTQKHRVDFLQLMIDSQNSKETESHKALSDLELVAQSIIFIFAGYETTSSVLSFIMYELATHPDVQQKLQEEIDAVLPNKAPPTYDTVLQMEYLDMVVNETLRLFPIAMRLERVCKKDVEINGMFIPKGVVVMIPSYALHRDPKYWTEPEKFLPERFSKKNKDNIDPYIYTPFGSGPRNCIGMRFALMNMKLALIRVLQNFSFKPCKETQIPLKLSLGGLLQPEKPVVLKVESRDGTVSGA
# Outline: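 20 nM human CYP3A4 with 25 uM Luciferin-PPXE (at KM) in 200 mM KPO4, preincubated 10 min with compound; NADPH regeneration started a 60 min RT reaction. Luciferin detected by luminescence, normalized to 57 uM ketoconazole as full inhibition.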
# [2] = target: Cytochrome P450 3A4 (Homo sapiens) (UniProt P08684); assay: qHTS Assay for Activators of Cytochrome P450 3A4 (AID 885); further: nearly all actives have a fitted effect of over 65% in size
# Outline: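 20nM CYP3A4 + 25uM Luciferin-PPXE (=KM), 200mM KPO4; cpd 10 min RT; NADPH regen, 60 min RT; stop w/ detection buffer, 20 min; luminescence. Normalized to 57 uM ketoconazole.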
# [3] = Confirmation and Secondary Assay for Modulators of Hemoglobin Beta Chain Splicing at IVS2 654 locus (AID 910);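 further: per-well total GFP intensity by laser scanning cytometry after 2-day treatment; % of control where 0% means no effect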
# Outline: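 HeLa cells stably carrying EGFP interrupted by mutant beta-globin IVS2-654 intron (CMV-driven) were treated with compound for 2 days at 37C; corrected splicing was scored as total peak GFP intensity per well (488 nm excitation, 500-520 nm emission).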
# [4] = Confirmation and Secondary Assay for Modulators of Hemoglobin Beta Chain Splicing at IVS2 705 locus (AID 930);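 further: HeLa cells stably expressing the EGFP-705 splicing reporter; GFP fluorescence per well restored by corrected splicing of the IVS2-705 intron in EGFP; % of control where 0% means no effect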
# Outline: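 HeLa IVS2-705 EGFP reporter cells, 500/well, compound 2 d at 37C; correct splicing yields fluorescent EGFP. Control: 500 nM antisense PNA. Read-out: total peak GFP intensity.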
# [5] = qHTS Assay for Lipid Storage Modulators (AID 1519; calls by dose curve; on activity change, negative = inhibition: on the % scale 0 is the no-effect control and ±100 the full control effect); conditions: Drosophila S3 cells, BODIPY lipid droplet/cell ratio, laser cytometry, cells loaded with oleic acid; for activity change, negative = inhibition: at 57.5 µM (top of the series)
# Outline: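 Cells seeded at 5,000 per well were treated with compounds over a concentration series and loaded with oleic acid (400 uM, as added). Lipid droplet fluorescence (488 nm excitation, 500-530 nm channel) was read by laser-scanning cytometry and normalized to 20 uM Triacsin C.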
# [6] = measured here: cell count channel max response
# [7] = measured here: lipid channel max response
Compound,Potency [1],Potency [2],Potency [3],Potency [4],"activity change, negative = inhibition [5]","max response [5, 6]","max response [5, 7]"
c1ccc2c(c1)CN1CCCC1=N2,inactive,inactive,inactive,inactive,5.8% (inactive),4.77%,11.2%
CC1=CC(=O)C2C(C)(C)CCC[C@@]2(C)[C@@]1(O)CCc1ccoc1 (some centres not stated),15.8 µM (active),inactive,inactive,inactive,-1.73% (inactive),10.7%,10.8%
Oc1cc(O)c2c(c1)OC(c1cc(O)c(O)c(O)c1)C(O)C2 (configuration not stated),inactive,–,inactive,inactive,12.8% (inactive),12.7%,24.8%
O=C(/C=C/c1ccc(O)cc1)c1ccccc1O,1.58 µM (active),inactive,inactive,inactive,-18.4% (inactive),5.42%,-11.8%
COc1ccccc1-c1coc2cc(O)ccc2c1=O,25.1 µM (active),inactive,inactive,inactive,5.08% (inactive),-6.55%,10.3%
COc1ccc(/C=C/C(=O)c2ccc(O)cc2O)cc1,2.51 µM (active),inactive,inactive,inactive,5.71% (inactive),11.7%,19.5%
CC(=O)OC1CC[C@]2(C)C(CC[C@@]3(C)C2C(=O)C=C2C4C(C)C(C)CC[C@@]4(C(=O)O)CCC23C)C1(C)C (some centres not stated),25.1 µM (active),inactive,inactive,inactive,0.887% (inactive),18.2%,20.8%
COC(=O)CC1C(C)(C)C(O)C2CC3=C4CC(O)OC(c5ccoc5)[C@]4(C)CCC3[C@@]1(C)C2=O (some centres not stated),3.16 µM (active),inactive,inactive,inactive,-6.39% (inactive),8.85%,5.28%
C=C[C@](C)(O)CCC1C(=C)CC(O)C2C(C)(C)CCCC12C (some centres not stated),1.58 µM (active),inactive,inactive,inactive,10.1% (inactive),7.01%,14.1%
COc1ccc(-c2oc3ccccc3c(=O)c2O)cc1OC,20 µM (active),inactive,inactive,inactive,7.98% (inactive),6.61%,24.2%
CC1OC(n2cc(F)c(=O)[nH]c2=O)C(O)C1O (configuration not stated),inactive,–,inactive,inactive,5.38% (inactive),14%,19.9%
COc1cc(O)c(C(C)=O)c(OC)c1,25.1 µM (active),inactive,inactive,inactive,4.43% (inactive),20%,28.9%
Cc1c(S(=O)(=O)O)oc2c1C(=O)C(=O)c1c-2ccc2c1CCCC2(C)C,10 µM (active),inactive,inactive,inactive,4.38% (inactive),7.96%,15.5%
COc1ccc2c(c1)OC1(O)COc3cc(OC)c(OC)cc3C1=C2 (configuration not stated),7.94 µM (active),inactive,inactive,inactive,0.865% (inactive),-18.4%,-15.5%
CSC(N)=NCCCC(N)C(=O)O (configuration not stated),inactive,–,inactive,inactive,1.56% (inactive),5.01%,8.49%
COC(=O)CC1C(C)(C)C(=O)C2CC3=C(CC[C@]4(C)C3=CC(=O)OC4c3ccoc3)[C@@]1(C)C2=O (some centres not stated),2.51 µM (active),inactive,inactive,inactive,-1.73% (inactive),16%,14.2%
COc1ccc(CC(=O)c2ccc(O)cc2O)cc1,12.6 µM (active),inactive,inactive,inactive,4.14% (inactive),-22.7%,-16.5%
OCC1OC(n2cnc3c(Cl)ncnc32)C(O)C1O (configuration not stated),inactive,–,inactive,inactive,1.41% (inactive),10.1%,10.3%
COc1ccc2c(c1)OC/C(=C\c1ccc(OC)c(O)c1)C2=O,10 µM (active),inactive,inactive,inactive,-9.54% (inactive),2.46%,-8.22%
C=CC1=C(C)/C(=C/c2[nH]c(Cc3[nH]c(/C=C4\NC(=O)C(C)=C4C=C)c(C)c3CCC(=O)O)c(CCC(=O)O)c2C)NC1=O,inactive,–,inactive,inactive,-0.375% (inactive),3.69%,3.49%
CCC(=O)OC1C2CC3=C4CC(=O)OC(c5ccoc5)[C@]4(C)CCC3[C@@](C)(C2=O)C(CC(=O)OC)C1(C)C (some centres not stated),inactive,–,inactive,inactive,-15.8% (inactive),-7.4%,-17%
CC1=C(/C=C/C(C)=C/C=C/C(C)=C/C=C/C=C(C)/C=C/C=C(C)/C=C/C(=O)[C@]2(C)CC(O)CC2(C)C)C(C)(C)CC(O)C1 (some centres not stated),inactive,–,inactive,inactive,7.14% (inactive),11.8%,22.4%
CC(C)CCCC(C)C1CCC2C3CC=C4CC(=O)CC[C@@]4(C)C3CC[C@@]12C (some centres not stated),inactive,–,inactive,inactive,3.79% (inactive),3.76%,6.47%
O=c1cc(-c2ccc(O)cc2)oc2cc(OC3OC(CO)C(O)C(O)[C@H]3O[C@@H]3OC[C@@](O)(CO)C3O)cc(O)c12 (some centres not stated),inactive,–,inactive,inactive,1.57% (inactive),23.4%,26.6%
CC(C1OC(C)(C)C(O)C1O)C1CC[C@@]2(C)C3=CCC4C(C)(C)C(=O)CC[C@]4(C)C3CC[C@@]12C (some centres not stated),inactive,–,inactive,inactive,5.14% (inactive),-0.971%,3.6%
CCCCCCCCCCCCCCC(C(=O)OC)C(O)(CC(=O)OC)C(=O)OC (configuration not stated),inactive,–,inactive,inactive,-24% (inactive),-1.14%,-26.9%
CC(C)C1=CC2=CC[C@@H]3[C@](C)(CO)CCC[C@]3(C)C2CC1 (some centres not stated),inactive,–,inactive,inactive,1.89% (inactive),10.4%,14.9%

# Source: PubChem BioAssay (NCATS)
